Experimental data as given in PubChem BioAssay AID1486 (The Scripps Research Institute Molecular Screening Center, 2009).
Several values for one entry are separate records, joined by “and”; a condition that tells them apart may be missing. Equal entries are not always repeated. The campaign covered roughly 220,000 compounds. About 2,400 (1.1%) were called active.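 The calls were made as follows: active = inhibition above a per-campaign cutoff, the mean inhibition of all tested compounds plus 3 SD (cut at about 27% in these data); inactive = the rest.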 The entries come from a sample that favours actives as a whole.

Experiment: parental Ba/F3 cell viability inhibition, counter-screen for JAK2V617F inhibitor project, murine pro-B, CellTiter-Glo luminescence (AID 1486);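 also: 0% = DMSO wells and 100% = JAK Inhibitor I control wells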
Details: CellTiter-Glo ATP luminescence, at 5.6 µM, stronger effect = higher value

SMILES | inhibition
Cc1nc(/N=C(\N)NC(=O)NC2CCCCC2)nc2ccccc12 | 4.49% (inactive)
O=C(Cn1cnc2ccccc21)N/N=C/c1ccco1 | 1.87% (inactive)
Cc1ccc2nc(Nc3ccccc3O)nc(-c3ccccc3)c2c1 | 2.87% (inactive)
Cc1ccccc1OCC(=O)Nc1nc(C)c(C(=O)N(C)C)s1 | 7.55% (inactive)
O=C(NNC(=O)c1cnccc1C(F)(F)F)c1ccc(Cl)cc1 | -1.83% (inactive)
COc1cc2c(cc1OC)CN(C(=O)c1ccc(S(=O)(=O)N3CCCCCC3)cc1)CC2 | 10% (inactive)
CC(=O)c1cc(-c2ccccc2)n(CCC(=O)NC2CCCCCC2)c1C | 1.01% (inactive)
Clc1ccc(C[n+]2cc(-c3ccccc3)n3c2CCC3)cc1 | 63.7% (active)
CSC(=S)N/N=C/c1c[nH]c2ccccc12 | 3.36% (inactive)
CCCc1ccc(C(=O)[C@@H]2[C@@H](C(C)=O)N3c4ccc(F)cc4C=C[C@@H]3[C@@]23C(=O)Nc2ccccc23)cc1 | -6.87% (inactive)
COc1ccc(Cl)cc1NC(=O)C(C)N1CCc2ccccc21 (configuration not stated) | 4.67% (inactive)
COc1ccccc1-c1nc(C#N)c(N2CCC(C(N)=O)CC2)o1 | 1.59% (inactive)
CCOC(=O)N1CCN(C(=O)C2CCN(Cc3ccc(OC)cc3OC)CC2)CC1 | 3.57% (inactive)
Cc1ccc(N=C2NC(=O)c3cccc([N+](=O)[O-])c32)cc1 | 2.95% (inactive)
CN(C)c1ccc(/C=N/N(Cc2ccccc2)c2ccccc2)cc1 | 8.22% (inactive)
CCN(CC)C(=O)CSC(Nc1cccc(F)c1)=C(C#N)C#N | -0.34% (inactive)
CC1(C)CC(=O)C(C=NCCC2=CCCCC2)=C(O)C1 | 6.01% (inactive)
Cc1ccc(C(=O)N/N=C\c2cc(Br)c(Br)o2)cn1 | 1.1% (inactive)
CCCOC(=O)c1[nH]c2c(c1C)C(=O)CC(c1cccs1)C2 (configuration not stated) | 75.9% (active)
O=C(O)CC1=C(Nc2ccccc2)C(=O)N(c2ccccc2)C1c1ccc(Cl)cc1 (configuration not stated) | 1.11% (inactive)
Cc1cc2c(cc1C)[n+](C)cn2CC(O)COCC1CC=CCC1 (configuration not stated) | 77.5% (active)
O=C(O)c1cccc(NC(=S)N/N=C/c2c[nH]c3ccccc23)c1 | 7.89% (inactive)
CCCOC(=O)c1[nH]c2c(c1C)C(=O)CC(c1cc(OC)c(OC)c(OC)c1)C2 (configuration not stated) | 41.3% (active)
Cc1ccc(-c2cc(=O)c3ccc(F)cc3[nH]2)cc1 | 0.37% (inactive)
CC(C)OCCCNc1ncnc2c1[nH]c1ccc(F)cc12 | 69.9% (active)

SMILES | inhibition
Cc1ccc(-c2cc(=O)c3ccc(Cl)cc3[nH]2)cc1 | -0.93% (inactive)
CC1(C)CC(=O)C/C(=N\NC(=O)c2cccs2)C1 | 8.84% (inactive)
COC(=O)C1=C(NC(=O)C(C)(C)C)CCS1 | -0.46% (inactive)
COc1ccc(-n2cc(CNC3CCOCC3)c(-c3cccc(F)c3)n2)cc1 | 5.7% (inactive)
CCOC(=O)C1(S(=O)(=O)c2ccccc2)CCN(Cc2ccccc2)CC1 | 8.01% (inactive)
CC(C)(C)C(=O)OCc1nc(-c2ccc(O)c(O)c2)cs1 | 55.4% (active)
NS(=O)(=O)c1ccc(NC(=S)NC(=O)c2cccc(Br)c2)cc1 | 7.4% (inactive)
Oc1ccc2ccccc2c1C=Nc1ccccc1 | 3.24% (inactive)
CCCCC(NC(=O)c1cccc(Br)c1)C(=O)O (configuration not stated) | 0.6% (inactive)
Cc1cccc(Cn2cnc3c(N)c(C)c(C)cc32)c1 | 32.6% (active)
Cc1ccccc1-c1nc(C#N)c(NCc2ccco2)o1 | 11.3% (inactive)
COc1cc(OC)cc(C(=O)N[C@H](C(=O)Nc2nc3ccccc3[nH]2)C(C)C)c1 | 16.4% (inactive)
CC1(C)CC(=O)C=C(N2CCCC2)C1 | -2.25% (inactive)
COCc1cc(=O)oc2cc(NS(=O)(=O)c3ccc(C)cc3)ccc12 | -1.36% (inactive)
Cc1c(/C=N\NC(=O)c2cc3ccccc3o2)c2ccccc2n1C | 41.3% (active)
O=c1c2ccccc2nc2n1C(CSCc1cccc(C(F)(F)F)c1)CS2 (configuration not stated) | 17.3% (inactive)
Cc1cccc(NC(=O)COc2ccc(Br)cc2C)n1 | 6.66% (inactive)
Cc1ccc(-c2noc(CN3CCN(Cc4ccccc4)CC3)n2)cc1 | 3.84% (inactive)
Cc1ccc(C(=O)COc2cccc(NC(=O)c3ccco3)c2)cc1 | 95.5% (active)
O=c1oc(-c2ccccc2NS(=O)(=O)c2ccc(Cl)cc2)nc2ccccc12 | 2.45% (inactive)
Cc1ccc(C(=O)C[n+]2cc(-c3ccccc3)n3c2CCCCC3)cc1 | 70.7% (active) and 65.4% (active)
CCOC(=O)c1cc(-c2nnc(-c3cc(OC)c(OC)c(OC)c3)o2)c(C)nc1C | 3.72% (inactive)
Nc1ccc(Oc2ccc(Cl)cc2)cc1 | 9.91% (inactive)
Cc1ccc(S(=O)(=O)CC(=O)Nc2c(C)n(C)n(-c3ccccc3)c2=O)cc1 | 7.55% (inactive)
CNC(=O)c1csc(Cc2c(Cl)sc3ccc(Cl)cc23)n1 | -0.25% (inactive)

SMILES | inhibition
O=C(Nc1nc2ccc([N+](=O)[O-])cc2s1)c1ccncc1 | -4.75% (inactive)
COc1cc(NS(=O)(=O)c2ccc(NC(C)=O)cc2)cc(OC)c1 | 6.53% (inactive)
N=C1/C(=C/c2cccn2-c2cccc([N+](=O)[O-])c2)C(=O)N=C2SC=CN12 | 3.29% (inactive)
COc1ccc(-c2cc(C(F)(F)F)nc(S(C)(=O)=O)n2)cc1OC | 32.3% (active)
COc1ccc(-c2nn(C)c(=O)c3ccccc23)cc1NC(=O)COc1ccccc1 | -0.19% (inactive)
O=C(NNC(=O)C1C2CCC(C2)C1C(=O)O)c1ccc(Cl)cc1 (configuration not stated) | 2.39% (inactive)
Oc1c(C(c2ccccn2)N2CCOCC2)ccc2cccnc12 (configuration not stated) | 2.22% (inactive)
COc1ccccc1N1CC(C(=O)Nc2ccc(S(=O)(=O)N3CCOCC3)cc2)CC1=O (configuration not stated) | 2.78% (inactive)
O=C1/C(=C\c2ccsc2)NC(=S)N1c1ccccc1 | 1.31% (inactive)
COc1ccc(OCC(=O)NNC(=O)c2cccc(C)c2)cc1 | 1.18% (inactive)
CC(C)(C)c1ccc(Oc2ccc(N)cc2)cc1 | 36.8% (active)
CC#CC[N+](C)(C)CCCCCC | 43.8% (active)
COc1ccccc1C1C2=C(COC2=O)Nc2cc3c(cc21)OCO3 (configuration not stated) | 80.4% (active)
COc1cc(OC)nc(S(C)(=O)=O)n1 | -0.84% (inactive)
COc1ccc2nc(Nc3nc4ccc(NC(C)=O)cc4s3)sc2c1 | 1.76% (inactive)
CN(Cc1cccnc1)C(=O)c1cc(COc2ccc3ncccc3c2)on1 | 84.6% (active)
Cc1ccc(NC(=O)Cn2nc(C)c3ccccc3c2=O)c(C)c1 | 4.31% (inactive)
Cc1cc2cc(CNC(=O)c3cccs3)ccc2[nH]1 | 39% (active)
CS(=O)(=O)Nc1cccc(-c2cn3ccccc3n2)c1 | 7.16% (inactive)
O=C(Nc1cccc(S(=O)(=O)NC2=NCCC2)c1)C1CCCCC1 | -1.01% (inactive)
O=C(COC(=O)CNC(=O)c1ccccc1F)NCC(F)(F)F | 0.89% (inactive)
CC1CCCCN1S(=O)(=O)c1ccc(C(=O)Nc2nnc(-c3cccs3)o2)cc1 (configuration not stated) | 34.1% (active)
Cc1cc(C)nc(S/C=C/C(=O)c2ccccc2)n1 | 6.81% (inactive)
CCCCCCCC(=O)OC(CN1CCCCCC1)CN1CCCC1=O (configuration not stated) | 2.21% (inactive)
c1ccc(-n2ncc3c2ncn2c(C4CCCCC4)nnc32)cc1 | 97.5% (active)

SMILES | inhibition
CCOC(=O)C1CN(S(=O)(=O)c2ccc(F)cc2)C1 | 0.24% (inactive)
COc1ccc(CCNC(=O)CC2SC(=Nc3cc(C)cc(C)c3)NC2=O)cc1OC (configuration not stated) | 2.92% (inactive)
C=C(C)Cn1c(SCC(=O)NCc2ccco2)nc2sc3c(c2c1=O)CCC3 | 1.93% (inactive)
O=C(/C=C/c1ccc(Cl)c([N+](=O)[O-])c1)c1ccc(O)cc1 | 2.68% (inactive)
Cc1cc(C(=O)CSc2nc(N)cc(=O)[nH]2)c(C)n1-c1cccc(F)c1 | 4.66% (inactive)
CCN(CC)c1ccc(/C=N/Nc2nc(C)cc(C)n2)c(O)c1 | 3.74% (inactive)
Nc1scc[n+]1Cc1cccc2cccnc12 | -7.17% (inactive)
O=C(c1cncc(Br)c1)N1CCN(c2ccc([N+](=O)[O-])cc2)CC1 | 6.79% (inactive)
COc1cc(OC)cc(C(=O)NC2CCN(C(=O)N3c4ccccc4Sc4ccccc43)CC2)c1 | 6.78% (inactive)
CCCCCCn1c(CN2CCCCC2)nc2c1c(=O)n(C)c(=O)n2C | 2.14% (inactive)
Cc1ccccc1CS(=O)(=O)CC1(O)CCN(C(=O)c2cccc(C(F)(F)F)c2)CC1 | -1.41% (inactive)
CC1CCN(C(=O)c2ccc(S(=O)(=O)Cc3cc(F)ccc3F)c([N+](=O)[O-])c2)CC1 | 2.51% (inactive)
Cc1ccc(/C=N/NC(=S)NC2CCCCC2)o1 | -7.43% (inactive)
COC(=O)Nc1nc2ccc(Sc3ccccc3)cc2[nH]1 | 76% (active)
CCOc1ccc(OCc2cccc(C(=O)N(CC)CC)c2)cc1 | 1.21% (inactive)
COC(=O)COc1cccc2c(=O)n(CC(=O)NCc3ccccc3)ccc12 | 44.3% (active)
COc1ccc(-n2nnnc2SCC(=O)NCc2cccs2)cc1 | 7.65% (inactive)
COc1ccccc1C1C(C#N)=C(N)Oc2c1c(-c1ccccc1)nn2-c1ccccc1 (configuration not stated) | 4.31% (inactive)
COc1cc(/C=C2/C(=O)ON=C2C)ccc1OCc1ccccc1F | 5.96% (inactive)
Cc1ccc(C2CC(=O)NC(SCC(=O)OCc3ccccc3)=C2C#N)o1 (configuration not stated) | 2.62% (inactive)
CC(C)(C)SCCNC(=O)c1cccc([N+](=O)[O-])c1 | 5.58% (inactive)
Nc1ccc(N=Nc2ccccc2Cl)c(N)n1 | -6.75% (inactive)
